The values that follow come from PubChem BioAssay AID651814 (National Center for Advancing Translational Sciences (NCATS), 2012).

Structures are written as SMILES. Out of some 2,100 compounds screened, about 590 (28%) were called active. Another 42% or so got no clear call; they are omitted. The list shows a part of the results. Values without a mark were called inactive. Calls follow the shape of the dose curve; as a rule, active = well fitted inhibition curve with a large enough effect; inconclusive = small, poorly fitted or top-dose-only effect; inactive = flat fitted curve, though single readings scatter.
Potency is read from the fitted curve at half-maximal effect.

Sequence of DNA dC->dU-editing enzyme APOBEC-3F (Homo sapiens) (Q8IUX4 whole entry, looked up): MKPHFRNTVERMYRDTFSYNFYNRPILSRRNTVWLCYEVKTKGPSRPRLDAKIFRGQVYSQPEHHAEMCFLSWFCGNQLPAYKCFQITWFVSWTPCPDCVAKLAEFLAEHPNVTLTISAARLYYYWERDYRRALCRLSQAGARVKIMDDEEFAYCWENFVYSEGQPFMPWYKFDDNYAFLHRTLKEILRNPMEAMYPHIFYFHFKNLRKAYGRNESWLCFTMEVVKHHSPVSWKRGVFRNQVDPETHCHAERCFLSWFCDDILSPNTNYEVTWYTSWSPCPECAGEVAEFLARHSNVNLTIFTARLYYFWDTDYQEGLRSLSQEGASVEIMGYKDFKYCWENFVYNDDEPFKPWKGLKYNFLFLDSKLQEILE

This experiment addresses DNA dC->dU-editing enzyme APOBEC-3F (Homo sapiens) (UniProt Q8IUX4). The experiment can be described thus: qHTS for inhibitors of Vif-A3F interactions: Cherry picks. Also: nearly all actives have a fitted effect of over 70% in size.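 As to max response: % of control where 0% means no effect; active compounds raise eYFP fluorescence by blocking Vif-driven A3F loss.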 Conditions: HeLa A3F-eYFP + Vif (tagged APOBEC3F with the HIV-1 protein that degrades it), eYFP fluorescence, 24 h. Summed up:
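Read-out: yellow fluorescence (ex 488 nm, em 500-530 nm) by laser-scanning cytometer after 24 h compound exposure, several concentrations, at 37 deg C. Cells: HeLa line stably co-expressing Vif and C-terminally eYFP-tagged A3F; MG132 served as positive control.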
A general note: Quantitative high-throughput screening tests each substance at several concentrations.
As to `CC(/C=C/c1ccc(N(C)C)cc1)=N\N=C(/N)SC1CC(=O)N(c2ccc(C(=O)O)cc2)C1=O` (configuration not stated), the max response was -20.3%.
Still for that read-out and setting: under `O=C(CSc1nc(-c2ccco2)cc(C(F)(F)F)n1)Nc1cccnc1` stands -24.4%.
Regarding `CCOC(=O)Cc1csc(NC(=O)c2sc3nc4c(C)cc(C)cc4cc3c2N)n1`, the Potency was 20.6 µM (active).
On the same count and under the same terms, under `Nc1c(C(=O)Nc2ccc(S(=O)(=O)N3CCCC3)cc2)sc2nc3ccc(OC(F)(F)F)cc3cc12` stands 20.6 µM (active); under `COc1ccc(OC)c(/C=C/c2nc3ccccc3[nH]c2=O)c1`, 18.4 µM (active).
Regarding `Cc1c(N=C2N=C(NC(=O)c3cccs3)c3ccccc32)c(=O)n(-c2ccccc2)n1C`, the Potency was 15.8 µM (active).
Regarding `Cc1ccc(-c2nc(SCCOc3ccccc3C)n3[nH]c(=O)cc3n2)cc1`, the max response was 1.28%.
Still for that read-out and setting: under `O=C(Nc1nnc(-c2ccc3c(c2)CCCC3)o1)c1c(F)cccc1F` stands 0.764%.
The same measure, in the same setting: under `CC1(C)Cc2c(sc3ncnc(NNC(=S)NCc4ccccc4)c23)CO1` stands -20.8%.
Regarding `c1ccc(-c2cnn3c(-c4ccccc4)c(-c4ccccc4)nc3n2)cc1`, the Potency is 1.84 µM (active).
As for `COc1ccc(C2=NOC(C(=O)NCc3ccc(F)cc3)C2)cc1` (configuration not stated), the max response is -16.1%.
On the same count and under the same terms, as for `COc1ccc(NC(=O)c2ccc(NC(=O)C(C)C)cc2)c([N+](=O)[O-])c1`, the figure is -19.6%; as for `Cc1ccc(C)c(N2CCN(C(=O)c3cccn4c(=O)c5sccc5nc34)CC2)c1`, -29.7%.
As to `Cc1ccc(C)c(NC(=O)N2CC=C(c3c[nH]c4ccccc34)CC2)c1`, the max response was -19.7%.
In the case of `COc1ccc(/C=C2\Oc3cc(OC(=O)N4CCOCC4)ccc3C2=O)c(OC)c1`, the max response was -13.8%.
Turning to `O=[N+]([O-])c1ccc(/C=C/C2=NN(c3ccccc3)C(c3ccco3)C2)o1` (configuration not stated), the Potency was 2.59 µM (active).
As for `O=C(NC(=S)Nc1ccc(N2CCCCC2)c(Cl)c1)c1ccc2c(c1)OCCO2`, the max response is -28.8%.
Still for that read-out and setting: as for `Cc1ccc(S(=O)(=O)N2CCN(C(=O)CSC(=S)N3CCCC3)CC2)c(C)c1`, the figure is 1.16%; as for `C/C(=N\NC(=O)c1cc(-c2ccncc2)nc2ccccc12)c1ccc(N2CCOCC2)cc1`, -14.9%.
On to `Cc1ccc(N2C(=O)CS/C2=C(\C(Cl)=C(Cl)Cl)[N+](=O)[O-])cc1`, for which the max response is 2.65%.
Still for that read-out and setting: as for `CCN(CC)c1nc(C)c(C(=S)Nc2cc([N+](=O)[O-])ccc2Cl)s1`, the figure is -3.83%.
In the case of `COc1cc(C(=O)Nc2nnc(Cc3ccccc3)s2)cc(OC)c1OC`, the max response is -23.2%.
Same read-out and setting: under `COc1ccc(C2=CC(c3ccc(N(C)C)cc3)n3nnnc3N2)cc1` (configuration not stated) stands -6.88%.
Consider `Cc1ccc(NC(=S)N/N=C2\CCCCC2C)cc1` (configuration not stated), for which the max response was 0.346%.
The same measure, in the same setting: under `COc1ccc2cc(C(=O)C3CCCN(Cc4ccccn4)C3)ccc2c1` (configuration not stated) stands 1.49%.
`CN(C)c1ccc(/C=C/c2ccncc2)cc1`: the max response was -29.1%.
Consider `COCCCNc1nc2ccccc2nc1NS(=O)(=O)c1ccccc1`, for which the max response is -2.62%.
For the molecule `CCc1ccc2nc(SCC(=O)Nc3ccccc3N3CCOCC3)c(C#N)cc2c1`, the Potency is 1.46 µM (active).
With `Cc1cccc2[nH]cc(/C=C3/C=Nc4ccccc43)c12`, the Potency was 23.1 µM (active).
For `Cc1cccn2c(=O)c3cc(C#N)c(=NC(=O)c4cccs4)n(CCCOC(C)C)c3nc12`, the max response was -23.5%.
On the same count and under the same terms, as for `CCOc1cc(Br)cc(/C=C2\SC(=Nc3ccccc3)NC2=O)c1O`, the figure is -27.7%; as for `CCCCCCN1C[C@H](O)[C@@H](n2cc(COC(=O)c3ccccc3)nn2)C[C@@H]1c1ccc(C)cc1`, -0.173%; as for `O=C1/C(=C\c2ccc(O)c(O)c2)SC(=S)N1Cc1ccccc1`, -22.4%.
Regarding `Cn1cc(/C=C2\SC(=O)N(c3ccccc3)C2=O)c2ccccc21`, the max response was -28.8%.
As for `CCOc1ncccc1C(=O)NCc1ccc(OC)cc1`, the max response is -24.5%.
As to `Cc1cc(/C=C2\SC(=S)N(Cc3ccco3)C2=O)c(C)n1-c1cccnc1`, the Potency is 20.6 µM (active).
In the case of `Cc1ccc(NC(=O)/C=C/c2ccc([N+](=O)[O-])s2)cc1`, the Potency was 5.17 µM (active).
Take `C/C(CCc1ccc2c(c1)OCO2)=N\NC(=S)NC(C)C`: the max response is -2.82%.
Regarding `CCC(=C/c1sc2ccc3ccccc3c2[n+]1C)/C=C1\Sc2ccc3ccccc3c2N1C`, the max response is -0.328%.
On to `Cc1cc(N2CCN(c3ccc([N+](=O)[O-])c4cccnc34)CC2)c2ccccc2n1`, for which the Potency was 10.3 µM (active).
As for `CC(C)n1cnc2c(NCc3ccccc3)cc(N[C@H](C)CO)cc21`, the Potency is 12.5 µM (active).
Same read-out and setting: as for `Cc1ccc(N2C(=O)c3cccc4c(N5CCN(C)CC5)ccc(c34)C2=O)c2cccnc12`, the figure is 17.7 µM (active); as for `N#C/C(=C\c1ccc(N2CCCCC2)o1)C(N)=O`, 15.8 µM (active); as for `O=S(=O)(Nc1ccc(C(O)(C(F)(F)F)C(F)(F)F)cc1)c1ccc(Cl)c2nonc12`, 12.5 µM (active).
Same read-out and setting: under `O=C(C[n+]1cccc2cc(Cl)ccc21)c1ccc2ccccc2c1` stands 18.4 µM (active).
For `CCc1ccc(C2=NN(S(C)(=O)=O)C(c3cccs3)C2)cc1` (configuration not stated), the Potency is 15.8 µM (active).
In the case of `CCOC(=O)c1ccc(NC(=O)Cn2ncc(Cl)c(Cl)c2=O)cc1`, the max response is -29.1%.
In the case of `Cc1ccc(/C(C#N)=C\c2ccc(N3CCOCC3)o2)cc1`, the Potency is 12.5 µM (active).
With `CCN(Cc1ccccc1)c1ccc(/C=C(\C#N)c2ccccn2)cc1`, the max response is -7.46%.
In the case of `COc1ccc(N=Cc2c(O)n(-c3cccc(C)n3)c(=O)c3ccccc23)c(OC)c1`, the Potency is 13 µM (active).
In the case of `CC(=O)Nc1ccc(S(=O)(=O)Nc2nc3ccccc3nc2Nc2ccc(N)cc2)cc1`, the max response was -0.838%.
Regarding `Cc1nc2cc(NC(=O)CSc3nc4c(C)cccc4cc3C#N)ccc2s1`, the Potency is 11.6 µM (active).
`O=C(NCc1cccnc1)c1ccc([N+](=O)[O-])o1`: the max response was -20.4%.
On to `COc1cc(/C=C2/SC(=Nc3ccc(O)cc3)NC2=O)ccc1O`, for which the Potency was 16.4 µM (active).
On to `CCN(CC)c1ccc(/C=C2\C(=N)N3N=C(CC(=O)N4CCOCC4)SC3=NC2=O)cc1`, for which the Potency is 0.396 µM (active).
For the molecule `Cn1c(=O)c(N)c2c3c(c(Br)ccc31)C(=O)c1ccccc1-2`, the max response is 0.0476%.
On to `Fc1ccc(CNc2nc3ccccc3n3nnnc23)cc1`, for which the Potency is 23.1 µM (active).
`Cc1cc(C)cc(NC(=O)/C=C/c2ccc([N+](=O)[O-])s2)c1`: the Potency is 10.3 µM (active).
The same measure, in the same setting: under `CCCCN(C)CC(O)Cn1cc(/C=C/C(=O)c2cccs2)c2ccccc21` (configuration not stated) stands 20.6 µM (active); under `CCOc1cc(/C=C2\N=C(SC(C)C(N)=O)N(c3ccc(OC(F)F)cc3)C2=O)ccc1O` (configuration not stated), 15.8 µM (active).
On the same count and under the same terms, as for `O=[N+]([O-])c1ccc(N/N=C/c2c[nH]c3ccccc23)c(S(=O)(=O)Nc2ccc(Cl)cc2)c1`, the figure is 18.4 µM (active).
For `N#C/C(=C\c1ccc([N+](=O)[O-])o1)c1nc2ccccc2[nH]1`, the Potency was 5.17 µM (active).
On the same count and under the same terms, under `CC(C)(C)C(=O)c1sc2nc(-c3cccs3)cc(C(F)(F)F)c2c1N` stands 1.03 µM (active); under `CCN(CC)c1cc(C)c(/C=C/c2ccnc3ccccc23)cc1C`, 13 µM (active).
Turning to `O=C(COc1ccccc1-c1ccccc1)NN=C1CCCC1`, the max response is -15.6%.
On the same count and under the same terms, as for `CCCCOc1ccc2c(c1)/C(=C(\C(Cl)=C(Cl)Cl)[N+](=O)[O-])N2`, the figure is -18.3%; as for `COc1ccccc1-c1cc(C(=O)NN)[nH]n1`, 7.62%.
